Experimental data from publication PMC5700166.

How the values were obtained:
Test in all cases: protein-binding microarray (PBM); PBM: ~300 nM protein, 6 mM HEPES pH 7.8, 80 mM KCl, 0.5 mM EDTA, 0.5 mM EGTA, 6% glycerol, 35 ng/ul poly-dIdC, 1% milk, 1 h, room temperature; Ap Aiptasia and Nv Nematostella (sea anemones) / Co Capsaspora / Aq Amphimedon (sponge) / Dm Drosophila / Hu human; RHD is the Rel homology domain; high values mean tight binding
Conditions in all cases: dsDNA, one strand shown
GST-Ap-NF-kB RHD = target: T1, GST-Ap-NF-kB RHD (Exaiptasia pallida (Aiptasia), UniProt A0A913YAJ5 2-422)
T1 sequence: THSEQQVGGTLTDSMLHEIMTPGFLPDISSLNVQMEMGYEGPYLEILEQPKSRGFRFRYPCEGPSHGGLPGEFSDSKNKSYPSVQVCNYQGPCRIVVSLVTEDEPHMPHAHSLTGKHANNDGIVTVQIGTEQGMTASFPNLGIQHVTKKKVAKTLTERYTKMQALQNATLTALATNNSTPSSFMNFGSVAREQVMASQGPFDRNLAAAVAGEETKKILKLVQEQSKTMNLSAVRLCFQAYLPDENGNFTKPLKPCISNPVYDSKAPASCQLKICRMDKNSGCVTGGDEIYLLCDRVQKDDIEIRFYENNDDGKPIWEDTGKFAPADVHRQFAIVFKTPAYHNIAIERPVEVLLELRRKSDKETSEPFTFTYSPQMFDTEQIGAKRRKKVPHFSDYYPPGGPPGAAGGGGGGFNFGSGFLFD

[1] = target: T2, GST-Nv-NF-kB (Cys allele) (Nematostella vectensis, UniProt E5G601 2-411)
T2 sequence: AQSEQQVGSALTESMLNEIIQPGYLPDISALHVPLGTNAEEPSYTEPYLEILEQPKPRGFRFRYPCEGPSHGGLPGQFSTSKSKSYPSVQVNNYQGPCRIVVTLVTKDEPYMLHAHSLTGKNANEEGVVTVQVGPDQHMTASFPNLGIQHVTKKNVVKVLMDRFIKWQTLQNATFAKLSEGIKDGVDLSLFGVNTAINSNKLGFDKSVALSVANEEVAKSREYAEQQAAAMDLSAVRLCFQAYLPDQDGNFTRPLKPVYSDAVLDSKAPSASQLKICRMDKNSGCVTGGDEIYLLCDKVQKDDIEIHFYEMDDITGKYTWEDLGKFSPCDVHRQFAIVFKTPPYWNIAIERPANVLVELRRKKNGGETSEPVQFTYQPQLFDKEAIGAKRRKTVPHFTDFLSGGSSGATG

GST-Co-NF-kB = target: T3, GST-Co-NF-kB (Capsaspora owczarzaki, UniProt F1ARL5 200-546)
T3 sequence: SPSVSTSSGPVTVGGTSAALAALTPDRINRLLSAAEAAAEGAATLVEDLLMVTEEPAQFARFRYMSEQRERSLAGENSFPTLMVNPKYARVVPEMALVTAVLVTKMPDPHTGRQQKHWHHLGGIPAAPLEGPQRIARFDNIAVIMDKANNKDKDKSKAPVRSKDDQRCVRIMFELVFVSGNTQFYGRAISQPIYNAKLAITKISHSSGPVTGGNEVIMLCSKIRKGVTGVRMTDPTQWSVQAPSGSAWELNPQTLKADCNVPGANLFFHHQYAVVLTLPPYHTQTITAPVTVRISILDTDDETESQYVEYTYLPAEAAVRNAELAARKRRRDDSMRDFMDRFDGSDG

GST-Dm-Relish = target: T4, GST-Dm-Relish (Drosophila melanogaster, UniProt Q94527 99-473)
T4 sequence: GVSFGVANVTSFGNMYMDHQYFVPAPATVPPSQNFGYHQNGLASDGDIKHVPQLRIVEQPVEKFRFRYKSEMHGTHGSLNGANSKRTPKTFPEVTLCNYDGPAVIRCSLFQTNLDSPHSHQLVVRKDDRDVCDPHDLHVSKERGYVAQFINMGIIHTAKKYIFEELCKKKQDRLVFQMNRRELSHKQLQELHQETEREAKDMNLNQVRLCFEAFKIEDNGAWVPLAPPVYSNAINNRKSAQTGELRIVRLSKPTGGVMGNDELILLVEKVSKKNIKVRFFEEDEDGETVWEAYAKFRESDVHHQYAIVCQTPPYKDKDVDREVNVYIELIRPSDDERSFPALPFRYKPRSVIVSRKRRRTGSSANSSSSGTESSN

GST-Aq-NF-kB = target: T5, GST-Aq-NF-kB (Amphimedon queenslandica, UniProt A9Y5G7 2-389)
T5 sequence: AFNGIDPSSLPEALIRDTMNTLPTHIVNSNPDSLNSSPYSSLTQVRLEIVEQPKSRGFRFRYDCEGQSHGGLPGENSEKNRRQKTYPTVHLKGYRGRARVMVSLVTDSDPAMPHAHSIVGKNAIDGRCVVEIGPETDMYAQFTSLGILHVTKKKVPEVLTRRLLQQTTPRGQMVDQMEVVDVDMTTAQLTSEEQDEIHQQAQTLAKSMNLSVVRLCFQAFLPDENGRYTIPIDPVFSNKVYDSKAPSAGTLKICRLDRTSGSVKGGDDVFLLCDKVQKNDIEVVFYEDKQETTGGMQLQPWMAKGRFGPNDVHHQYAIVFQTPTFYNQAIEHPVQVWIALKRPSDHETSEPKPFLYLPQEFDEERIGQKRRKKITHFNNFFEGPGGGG

GST-Hu-p50 = GST-Hu-p50 (Homo sapiens, UniProt P19838 7-356)
Chain of GST-Hu-p50 (P19838 7-356): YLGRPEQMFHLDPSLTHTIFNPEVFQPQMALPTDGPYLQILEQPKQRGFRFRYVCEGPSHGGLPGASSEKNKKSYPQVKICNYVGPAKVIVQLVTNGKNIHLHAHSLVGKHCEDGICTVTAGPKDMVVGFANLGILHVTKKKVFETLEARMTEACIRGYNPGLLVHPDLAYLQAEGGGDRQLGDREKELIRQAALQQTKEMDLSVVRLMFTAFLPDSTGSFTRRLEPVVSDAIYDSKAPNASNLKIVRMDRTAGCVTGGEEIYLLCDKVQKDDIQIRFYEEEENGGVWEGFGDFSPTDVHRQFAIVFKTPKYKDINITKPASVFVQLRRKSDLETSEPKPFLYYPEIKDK

Row | Sequence | binding signal (GST-Ap-NF-kB RHD) [z-score] | binding signal [1] [z-score] | binding signal (GST-Co-NF-kB) [z-score] | binding signal (GST-Dm-Relish) [z-score] | binding signal (GST-Aq-NF-kB) [z-score] | binding signal (GST-Hu-p50) [z-score]
1 | CCGATTAACATCAGGGATACACCTGATGTTAATCGGGTCTTGATTCGCTTGACGCTGCTG | 2.29 | 1.83 | 1.56 | 2.76 | 3.45 | 2.49
2 | CCGATTAACATCAGGAGTCCCCCTGATGTTAATCGGGTCTTGATTCGCTTGACGCTGCTG | 8.32 | 6.17 | 4.42 | 8.71 | 6.95 | 5.55
3 | CCGATTAACATCAGGGGGGTTACTGATGTTAATCGGGTCTTGATTCGCTTGACGCTGCTG | 7.07 | 4.42 | 4.24 | 8 | 5.46 | 5.29
4 | CCGATTAACATCACTAAACCCCCTGATGTTAATCGGGTCTTGATTCGCTTGACGCTGCTG | 6.72 | 4.83 | 3.32 | 7.51 | 4.92 | 6.25
5 | CCGATTAACATCAGAAGACCCCCTGATGTTAATCGGGTCTTGATTCGCTTGACGCTGCTG | 5.66 | 3.66 | 1.79 | 4.9 | 4.82 | 4.45
6 | CCGATTAACATCAGGGGATATAATGATGTTAATCGGGTCTTGATTCGCTTGACGCTGCTG | 5.05 | 4.66 | 4.01 | 3.82 | 3.39 | 4.28
7 | CCGATTAACATCAAACATCCCCCTGATGTTAATCGGGTCTTGATTCGCTTGACGCTGCTG | 6.59 | 6.38 | 5.97 | 6.53 | 6.6 | 5.44
8 | CCGATTAACATCAGGGAAACTTATGATGTTAATCGGGTCTTGATTCGCTTGACGCTGCTG | 3.98 | 6.28 | 5.54 | 2.25 | 6.43 | 4.53
9 | CCGATTAACATCAGGAACCCCCCTGATGTTAATCGGGTCTTGATTCGCTTGACGCTGCTG | 8.98 | 6.2 | 3.38 | 9.74 | 7.32 | 5.86
10 | CCGATTAACATCAACAACCCCCCTGATGTTAATCGGGTCTTGATTCGCTTGACGCTGCTG | 6.24 | 4.31 | 4.22 | 6.01 | 5.18 | 5.38
11 | CCGATTAACATCAGGAGTGCCCCTGATGTTAATCGGGTCTTGATTCGCTTGACGCTGCTG | 2.63 | 2.03 | 1.41 | 2.25 | 5 | 2.25
12 | CCGATTAACATCAGGGGGTTATATGATGTTAATCGGGTCTTGATTCGCTTGACGCTGCTG | 6.77 | 5.64 | 3.18 | 6.58 | 6.3 | 5.59
13 | CCGATTAACATCAAATTTACCCCTGATGTTAATCGGGTCTTGATTCGCTTGACGCTGCTG | 3.29 | 3.57 | 8.25 | 3.85 | 4.53 | 4.09
14 | CCGATTAACATCACTAATCCCCCTGATGTTAATCGGGTCTTGATTCGCTTGACGCTGCTG | 6.44 | 5.78 | 5.81 | 5.13 | 4.99 | 6.23
15 | CCGATTAACATCAGGAAATACCCTGATGTTAATCGGGTCTTGATTCGCTTGACGCTGCTG | 6.05 | 8.7 | 1.14 | 7.3 | 9.37 | 6.12
16 | CCGATTAACATCAAAAATTCACCTGATGTTAATCGGGTCTTGATTCGCTTGACGCTGCTG | 1.56 | 2.59 | 1.24 | 5.78 | 2.74 | 4
17 | CCGATTAACATCAGGGGGAACAATGATGTTAATCGGGTCTTGATTCGCTTGACGCTGCTG | 5.8 | 5.75 | 9.17 | 3.62 | 4.61 | 5.11
18 | CCGATTAACATCACAGAGTCCCCTGATGTTAATCGGGTCTTGATTCGCTTGACGCTGCTG | 6.36 | 4.8 | 2.26 | 5.12 | 4.31 | 5.59
